# Tests used:
# Settings in all cases: treatment time: 24 h
# A549-ACTB-RAB5A [1] = assay: lowest phenotypically active concentration; higher = less potent
# Method in brief: (§1)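 Two criteria together defined phenotypic activity: deviation and reproducibility. Deviation meant ≥3 of 4 wells beyond the 95th percentile of Euclidean distances in solvent control wells, and reproducibility meant a median replicate Pearson correlation above the 95th percentile of non-replicates. Wells had been treated for 24 h at 0.3, 1, 3 or 9 µM in fifteen gene-edited A549, HepG2 and WPMY1 reporter lines before live imaging.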
# A549-CANX-COX4 [2] = assay: as above
# Method in brief: as §1
# A549-GM130-SQSTM1 [3] = assay: as above
# Method in brief: as §1
# A549-TP53BP1-CLTA [4] = assay: as above
# Method in brief: as §1
# A549-TUBA1B-RELA [5] = assay: as above
# Method in brief: as §1
# HepG2-GM130-SQSTM1 [6] = assay: as above
# Method in brief: as §1
# A549-ACTB-RAB5A [7] = assay: phenotypically active (imaging signature differs from DMSO and reproducible) at any of 0.3-9 uM (binary (1 = active, 0 = inactive)); higher = active
# Method in brief: as §1
# A549-CANX-COX4 [8] = assay: as above
# Method in brief: as §1
# A549-GM130-SQSTM1 [9] = assay: as above
# Method in brief: as §1
# A549-TP53BP1-CLTA [10] = assay: as above
# Method in brief: as §1
# A549-TUBA1B-RELA [11] = assay: as above
# Method in brief: as §1
# HepG2-ACTB-RAB5A = assay: as above
# Method in brief: as §1
# HepG2-CANX-COX4 = assay: as above
# Method in brief: as §1
# HepG2-GM130-SQSTM1 [12] = assay: as above
# Method in brief: as §1
# HepG2-TP53BP1-CLTA = assay: as above
# Method in brief: as §1
# HepG2-TUBA1B-RELA = assay: as above
# Method in brief: as §1
# WPMY1-CANX-COX4 = assay: as above
# Method in brief: as §1
# WPMY1-GM130-SQSTM1 = assay: as above
# Method in brief: as §1
# WPMY1-TP53BP1-CLTA = assay: as above
# Method in brief: as §1
# WPMY1-TUBA1B-RELA = assay: as above
# Method in brief: as §1
SMILES,lowest phenotypically active concentration (A549-ACTB-RAB5A [1]) [µM],lowest phenotypically active concentration (A549-CANX-COX4 [2]) [µM],lowest phenotypically active concentration (A549-GM130-SQSTM1 [3]) [µM],lowest phenotypically active concentration (A549-TP53BP1-CLTA [4]) [µM],lowest phenotypically active concentration (A549-TUBA1B-RELA [5]) [µM],lowest phenotypically active concentration (HepG2-GM130-SQSTM1 [6]) [µM],phenotypically active (A549-ACTB-RAB5A [7]),phenotypically active (A549-CANX-COX4 [8]),phenotypically active (A549-GM130-SQSTM1 [9]),phenotypically active (A549-TP53BP1-CLTA [10]),phenotypically active (A549-TUBA1B-RELA [11]),phenotypically active (HepG2-ACTB-RAB5A),phenotypically active (HepG2-CANX-COX4),phenotypically active (HepG2-GM130-SQSTM1 [12]),phenotypically active (HepG2-TP53BP1-CLTA),phenotypically active (HepG2-TUBA1B-RELA),phenotypically active (WPMY1-CANX-COX4),phenotypically active (WPMY1-GM130-SQSTM1),phenotypically active (WPMY1-TP53BP1-CLTA),phenotypically active (WPMY1-TUBA1B-RELA)
COc1cc2c(NC3CCN(C(C)C)CC3)nc(N3CCC(F)(F)CC3)nc2cc1OCCCN1CCCC1,≤ 0.3,9,≤ 0.3,3,≤ 0.3,≤ 0.3,1 (active),1 (active),1 (active),1 (active),1 (active),1 (active),1 (active),1 (active),1 (active),1 (active),1 (active),1 (active),1 (active),1 (active)
CNC1CCC2(C)C(=CCC3C2CCC24CN(C)C(C)C2CCC34)C1 (stereo not given) [Isoconessimine],≤ 0.3,9,≤ 0.3,1,≤ 0.3,1,1 (active),1 (active),1 (active),1 (active),1 (active),1 (active),1 (active),1 (active),1 (active),1 (active),1 (active),1 (active),1 (active),1 (active)
CC[C@@H](N)CNc1ccnc(-c2cc(-c3cnn(C)c3)ccc2O)n1,1,3,1,1,1,1,1 (active),1 (active),1 (active),1 (active),1 (active),1 (active),1 (active),1 (active),1 (active),1 (active),1 (active),1 (active),1 (active),1 (active)
CC(C)(C)c1cnc(CSc2cnc(NC(=O)C3CCNCC3)s2)o1,≤ 0.3,≤ 0.3,≤ 0.3,≤ 0.3,≤ 0.3,≤ 0.3,1 (active),1 (active),1 (active),1 (active),1 (active),1 (active),1 (active),1 (active),1 (active),1 (active),1 (active),1 (active),1 (active),1 (active)
CC(C)n1c(/C=C/[C@@H](O)C[C@@H](O)CC(=O)O)c(-c2ccc(F)cc2)c2ccccc21.CC(C)n1c(/C=C/[C@H](O)C[C@H](O)CC(=O)O)c(-c2ccc(F)cc2)c2ccccc21 [Fluvastatin sodium],≤ 0.3,9,3,9,9,1,1 (active),1 (active),1 (active),1 (active),1 (active),1 (active),1 (active),1 (active),1 (active),1 (active),1 (active),1 (active),1 (active),1 (active)

# — the supplement of paper PMC7411054
